Test results as given in PubChem BioAssay (Tox21).
Results filed as inconclusive are left out. The source made the active and inactive calls. Calls follow the shape of the dose curve; as a rule, active = well fitted curve in the direction sought with a large enough effect in the repeat runs; inconclusive = weak or mixed curves; inactive = no such curve, though single readings can be large; an effect the other way counts as inactive or inconclusive.

Experiments:
[1] = A CellTox Green Cytotoxicity Assay to monitor cytotoxicity in HEK293 cells - 40 hour (AID 1224871); conditions: CellTox Green fluorescence; series mostly up to 76.8 µM; also: nearly all actives have a fitted effect of over 45% in size
In short: (§1)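 Each value comes from one timepoint of a single continuous run in which HEK293 cells with CellTox Green were exposed to compound for up to 40 h at 37 C, dye fluorescence rising with cell death.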

[2] = qHTS RealTime-Glo MT Cell Viability Assay in HEK293 cells - 16 hour (AID 1224872); conditions: RealTime-Glo luminescence; series mostly up to 76.8 µM; also: nearly all actives have a fitted effect of over 50% in size; also: potency is read from the fitted curve at half-maximal effect; as to activity change, negative = cytotoxicity: top concentration of the series differs between compounds
In short: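 HEK293 cells seeded with NanoLuc/prosubstrate reagent, rested 5 h at 37 C, then dosed and kept at 37 C up to 40 h. Nonlytic real-time luminescence from viable cells read at 0, 8, 16, 24, 32 and 40 h.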

[3] = qHTS RealTime-Glo MT Cell Viability Assay in HepG2 cells - 8 hour (AID 1224873); conditions: RealTime-Glo luminescence; series mostly up to 76.8 µM; also: nearly all actives have a fitted effect of over 55% in size; also: potency is read from the fitted curve at half-maximal effect
In short: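 Real-time viability: cells seeded at 600 per well together with NanoLuc and cell-permeant prosubstrate, compounds added after 5 h incubation. Luminescence tracked at 0, 8, 16, 24, 32 and 40 h of exposure.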

[4] = qHTS RealTime-Glo MT Cell Viability Assay in HEK293 cells - 40 hour (AID 1224874); conditions: RealTime-Glo luminescence; max response: stronger effect = lower value; also: nearly all actives have a fitted effect of over 50% in size; also: potency is read from the fitted curve at half-maximal effect
In short: (§2)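 qHTS format; HEK293 cells with NanoLuc/prosubstrate reagent, 37 C/5% CO2 for 5 h pre-dosing; compounds 23 nL in DMSO; luminescence at each time point reflects viable cells.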

[5] = A CellTox Green Cytotoxicity Assay to monitor cytotoxicity in HEK293 cells - 24 hour (AID 1224875); conditions: CellTox Green fluorescence; series mostly up to 76.8 µM; also: nearly all actives have a fitted effect of over 45% in size
In short: as §1

[6] = A CellTox Green Cytotoxicity Assay to monitor cytotoxicity in HepG2 cells - 16 hour (AID 1224876); conditions: CellTox Green fluorescence; series mostly up to 76.8 µM; also: nearly all actives have a fitted effect of over 45% in size
In short: (§3)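 Continuous culture of HepG2 cells with a membrane-impermeant DNA dye; rising fluorescence marks dead cells. Compound exposure lasted up to 40 h at 37 C, with reads every 8 h from 0 h.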

[7] = qHTS RealTime-Glo MT Cell Viability Assay in HepG2 cells - 32 hour (AID 1224877); conditions: RealTime-Glo luminescence; series mostly up to 76.8 µM; also: nearly all actives have a fitted effect of over 55% in size; also: potency is read from the fitted curve at half-maximal effect
In short: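 HepG2 cells (600/well) were dispensed with RealTime-Glo reagents, incubated 5 h at 37 °C, then treated with compounds in DMSO for up to 40 h. Nonlytic NanoLuc luminescence reflecting viable cells was read at each stated time point.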

[8] = A CellTox Green Cytotoxicity Assay to monitor cytotoxicity in HepG2 cells - 40 hour (AID 1224879); conditions: CellTox Green fluorescence; series mostly up to 76.8 µM; also: nearly all actives have a fitted effect of over 40% in size; also: potency is read from the fitted curve at half-maximal effect
In short: as §3

[9] = qHTS RealTime-Glo MT Cell Viability Assay in HEK293 cells - 0 hour (AID 1224880); conditions: RealTime-Glo luminescence; series mostly up to 76.8 µM; also: top concentration of the series differs between compounds; nearly all actives have a fitted effect of over 45% in size
In short: as §2

[10] = A CellTox Green Cytotoxicity Assay to monitor cytotoxicity in HepG2 cells - 24 hour (AID 1224878); conditions: CellTox Green fluorescence; series mostly up to 76.8 µM; also: nearly all actives have a fitted effect of over 45% in size
In short: as §3
% is scaled to controls: 0 for no effect and ±100 for the full control effect.

COc1ccc(CCC(=O)c2c(O)cc(O[C@@H]3O[C@H](CO)[C@@H](O)[C@H](O)[C@H]3O[C@@H]3O[C@@H](C)[C@H](O)[C@@H](O)[C@H]3O)cc2O)cc1O
inactive: Potency [1] | Potency [2] | Potency [3] | max response [4] 12.3% | Potency [5] | Potency [6] | Potency [7] | Potency [8] | Potency [9]

O=Cc1c(Cl)cccc1Cl
inactive: Potency [1] | Potency [2] | Potency [3] | max response [4] -15.3% | Potency [5] | Potency [6] | Potency [7] | Potency [10] | Potency [8] | Potency [9]

N#C[C@@H]1C[C@@H]2C[C@@H]2N1C(=O)[C@@H](N)C12CC3CC(CC(O)(C3)C1)C2
inactive: Potency [1] | Potency [2] | Potency [3] | max response [4] 10.4% | Potency [5] | Potency [6] | Potency [7] | Potency [8] | Potency [9]

O=C(O)c1cccc(O)c1
inactive: Potency [1] | Potency [2] | Potency [3] | max response [4] 8.08% | Potency [5] | Potency [6] | Potency [7] | Potency [10] | Potency [8] | Potency [9]

CC1CN(c2cc3c(cc2F)c(=O)c(C(=O)O)cn3-c2ccc(F)cc2F)CCN1 (stereo not given)
inactive: cytotoxicity increase [1] -7.27% [at 6.97 µM] | activity change, negative = cytotoxicity [2] 6.7% [at 6.97 µM] | viability change, negative = cytotoxic [3] 1.58% [at 6.97 µM] | max response [4] 2.82% | activity change [5] -1.61% [at 6.97 µM, stronger effect = higher value] | cytotoxicity increase [6] 0.798% [at 6.97 µM] | activity change, negative = cytotoxic [7] 0.449% [at 6.97 µM] | cytotoxicity [10] -0.333% [at 6.97 µM] | cytotoxicity increase [8] 1.74% [at 6.97 µM] | activity change, negative = cytotoxicity [9] 15.1% [at 6.97 µM]

Cc1cc2nc3ccc(=[N+](C)C)cc-3sc2cc1N
active: Potency [2] 2130 nM | Potency [3] 9520 nM | Potency [4] 2130 nM | Potency [7] 19000 nM
inactive: Potency [1] | Potency [5] | Potency [6] | Potency [8]

C=CC(C)(C)CC(=O)OC
active: Potency [2] 1380 nM | Potency [4] 1550 nM
inactive: Potency [1] | Potency [3] | Potency [5] | Potency [6] | Potency [7] | Potency [8] | Potency [9]

CC(C)C(=O)O
inactive: Potency [1] | Potency [2] | Potency [3] | max response [4] 9.49% | Potency [5] | Potency [6] | Potency [7] | Potency [10] | Potency [8] | Potency [9]

O=C(O)Cc1ccc(-c2ccccc2)cc1
inactive: Potency [1] | Potency [2] | Potency [3] | max response [4] 10.5% | Potency [5] | Potency [6] | Potency [7] | Potency [10] | Potency [8] | Potency [9]

CCCCCCCCCCOS(=O)(=O)O
inactive: Potency [1] | Potency [2] | Potency [3] | max response [4] -3.11% | Potency [5] | Potency [6] | Potency [7] | Potency [10] | Potency [8] | Potency [9]

C=CC(=C)CCCC(C)(C)OC(C)=O
inactive: Potency [1] | Potency [2] | Potency [3] | max response [4] -7.82% | Potency [5] | Potency [6] | Potency [7] | Potency [8] | Potency [9]

CC(N)CN (stereo not given)
inactive: Potency [1] | Potency [2] | Potency [3] | max response [4] 2.08% | Potency [5] | Potency [6] | Potency [7] | Potency [8] | Potency [9]

Cc1ccc(S)cc1
inactive: Potency [1] | Potency [2] | Potency [3] | max response [4] 4.48% | Potency [5] | Potency [6] | Potency [7] | Potency [9]
active: Potency [8] 17400 nM

CC(C)CCCC(=O)O
inactive: Potency [1] | Potency [2] | Potency [3] | max response [4] -12.3% | Potency [5] | Potency [6] | Potency [7] | Potency [10] | Potency [8] | Potency [9]

CO[C@H]1O[C@H](CO)[C@@H](O)[C@H](O)[C@H]1O
inactive: Potency [1] | Potency [2] | Potency [3] | max response [4] 5.92% | Potency [5] | Potency [6] | Potency [7] | Potency [10] | Potency [8] | Potency [9]

[O]=[Bi]
inactive: cytotoxicity increase [1] -5.17% [at 6.97 µM] | activity change, negative = cytotoxicity [2] 3.35% [at 6.97 µM] | viability change, negative = cytotoxic [3] 0.919% [at 6.97 µM] | max response [4] 3.42% | activity change [5] -2.05% [at 6.97 µM, stronger effect = higher value] | cytotoxicity increase [6] -7.67% [at 6.97 µM] | activity change, negative = cytotoxic [7] 5.58% [at 6.97 µM] | cytotoxicity increase [8] -12.6% [at 6.97 µM] | activity change, negative = cytotoxicity [9] 1.4% [at 6.97 µM]

CN1Cc2cc(C(=O)N3CCC(C4CCNCC4)CC3)ccc2N[C@@H](CC(=O)O)C1=O
inactive: Potency [1] | Potency [2] | Potency [3] | max response [4] 0.441% | Potency [5] | Potency [6] | Potency [7] | Potency [10] | Potency [8] | Potency [9]

ON(Cc1ccccc1)Cc1ccccc1
inactive: Potency [1] | Potency [2] | Potency [3] | max response [4] 4.01% | Potency [5] | Potency [6] | Potency [7] | Potency [10] | Potency [8] | Potency [9]

CC(C)OCC1CO1 (stereo not given)
inactive: Potency [1] | Potency [2] | Potency [3] | max response [4] 11.5% | Potency [5] | Potency [6] | Potency [7] | Potency [10] | Potency [8] | Potency [9]

C=CC(=O)NCOCC(C)C
inactive: Potency [1] | Potency [2] | Potency [3] | max response [4] -14% | Potency [5] | Potency [6] | Potency [7] | Potency [10] | Potency [8] | Potency [9]

CC(=O)Oc1ccc(C(=C2CCCCC2)c2ccc(OC(C)=O)cc2)cc1
inactive: Potency [1] | Potency [2] | Potency [3] | max response [4] 4.82% | Potency [5] | Potency [6] | Potency [7] | Potency [10] | Potency [8] | Potency [9]

COC(=O)[C@@H]1CC2=CC(=O)CC[C@]2(C)[C@@]23O[C@@H]2C[C@@]2(C)[C@@H](CC[C@@]24CCC(=O)O4)[C@H]13
inactive: Potency [1] | Potency [2] | Potency [3] | max response [4] 1.85% | Potency [5] | Potency [6] | Potency [7] | Potency [8] | Potency [9]
